Compounds with a hit are over-represented: about 9.3% of the library has one in this group of screens.
M1 antagonist = antagonists of rat M1 muscarinic receptor; 3.4% of 64,000 active; B-score at 10 µM; CHO-M1 cells, Fluo-4 calcium, ACh EC80 antagonist mode; active compounds read low;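 active = calcium fluorescence response, raw or row-and-column corrected B-score, differing from the plate sample mean either way at a set confidence level, mostly lower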
Target sequence (P08482 whole entry, looked up): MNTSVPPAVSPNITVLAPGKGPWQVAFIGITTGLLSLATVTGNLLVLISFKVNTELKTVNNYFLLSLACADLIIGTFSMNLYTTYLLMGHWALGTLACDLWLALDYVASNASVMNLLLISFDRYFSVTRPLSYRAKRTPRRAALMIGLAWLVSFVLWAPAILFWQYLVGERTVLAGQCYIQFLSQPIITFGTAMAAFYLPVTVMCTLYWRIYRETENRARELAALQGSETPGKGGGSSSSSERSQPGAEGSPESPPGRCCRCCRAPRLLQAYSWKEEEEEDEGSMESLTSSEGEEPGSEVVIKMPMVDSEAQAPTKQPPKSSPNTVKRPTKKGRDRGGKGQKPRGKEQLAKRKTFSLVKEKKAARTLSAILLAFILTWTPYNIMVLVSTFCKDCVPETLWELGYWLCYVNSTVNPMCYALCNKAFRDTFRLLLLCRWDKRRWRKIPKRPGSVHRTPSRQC
Fluor 339 460 = intrinsic fluorescence of library compounds, ex339/em460 – biochemical, MLSMR library, data from DPM-DC assay, artefact control, profiling panel. AID 709. fluorescence fold increase at 10 µM. compound autofluorescence, ex339/em460 nm, NADH buffer; active compounds read high; 1 = no-compound wells, NADH background. 5.5% of 65,000 active;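 active = at 10 µM, mean starting fluorescence two-fold or more over control wells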;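 note: signal is the first read of a kinetic run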
M1 agonist = M1 muscarinic receptor agonism; B-score at 10 µM; 3% of 64,000 active; CHO-M1 cells, Fluo-4 calcium fluorescence, agonist mode; active compounds read high; AID 626;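 active = fluorescence rise, raw or as B-score row- and column-corrected plate score, outside the 99.7% band of its plate's samples, either direction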
mHtt clearance = compounds clearing mutant huntingtin protein; HeLa Exon1htt(103Q)mCFP, aggregate imaging; zero = plate's median compound well; inhibition, % at 1.5 µM; 0.42% of 47,000 active;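 active = inhibition of aggregate fluorescence above about 70%, also judged a hit by eye on the cell image, limit read from the data, passing the limit was not always enough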;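 note: cells exposed to compound for three days before fixation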
NADH enzymes = inhibition of NAD/NADH coupling enzymes, library profiling; IC50, µM (highest dose often 10 µM), for inactives: at the highest dose inhibition; AID 774; coupled PK/LDH NADH assays, four targets; 0.02% of 65,000 active;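 active = single-dose screening hits from any of four coupled enzyme assays that gave an IC50 when retested across doses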;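 note: the DPM-DC format reads NADH fluorescence rather than 340 nm absorbance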
Abs 340nm = compound absorbs light at 340 nm; fold change at 10 µM; compound absorbance at 340 nm, fold over control; 65,000 tested, under 10 active;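 active = at 10 µM dose, initial 340 nm absorbance at least 2 fold that of control wells; inactive = change under 2 fold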;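 note: initial absorbance extrapolated from kinetic A340 decline of NADH oxidation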
Active calls of the source: *; . = not tested or not shown.

SMILES | M1 antagonist | Fluor 339 460 | M1 agonist | mHtt clearance | NADH enzymes | Abs 340nm
N#Cc1c(N)nc2c(c1-c1ccncc1)CCCC2 | 0.869 | 3.16* | -1.17 | . | 10.0% | 1.06
COCCOC(=O)C(C#N)c1nc2ccccc2nc1N1CCCC1 (configuration not stated) | -0.553 | 1.24 | -1.45 | -6.8 | 6.0% | 1.01
COc1ccc(C(C)=O)cc1COC(=O)c1cccc(N(C)C)c1 | -1.18 | 2.14* | 0.419 | . | 7.0% | 0.98
CCOc1ccccc1Oc1c(C)oc2c(CN3CCN(C)CC3)c(O)ccc2c1=O | 1.03 | 3.93* | -0.236 | . | 12.0% | 1.12
O=C(CSc1ncccn1)Nc1ccccc1 | 1.86* | 1.11 | 1.2 | . | 2.0% | 1.06
CC(=O)c1cccc(NC(=O)N2CCCC2C(=O)NC2CCCCC2)c1 (configuration not stated) | 0.351 | 1.08 | -0.0511 | -13.5 | 5.0% | 1
CC1(C)CC(=O)c2sc(NC(=O)c3cccs3)nc2C1 | . | . | . | -67.5 | . | .
O=C(Nc1ccc2nn(-c3ccccc3)nc2c1)c1ccc2c(c1)OCCO2 | 0.836 | 2.19* | -0.947 | 48.9 | 5.0% | 1.15
COc1ccc(-c2c(C)oc3c(CN4CCN(CCO)CC4)c(O)ccc3c2=O)cc1OC | -0.00318 | 3.85* | -0.497 | . | 0.0% | 1.15
O=C1Nc2ccc(S(=O)(=O)N3CCCC3)c3cccc1c23 | . | . | . | 44.0 | . | .
Cc1ccc(S(=O)(=O)C(C#N)c2nc3ccccc3nc2N2CCCC2)cc1 (configuration not stated) | 0.046 | 3.79* | 4.99 | -16.4 | 7.0% | 1.03
O=C(Nc1ccccn1)C(NS(=O)(=O)c1cccc2nsnc12)c1ccccc1 (configuration not stated) | -1.51 | 0.94 | -1.23 | . | 9.0% | 1.03
CCOC(=O)C1CCN(C(=O)CCCOc2ccccc2)CC1 | -1.31 | 1.11 | -0.468 | . | 2.0% | 1.03
CN1C(=O)c2cccc(NC(=O)CCc3ccccc3)c2C1=O | 1.45 | 1.48 | -0.0621 | -0.1 | 5.0% | 1.05
CCOC(=O)N1CCN(C(=O)Nc2ccc3nccnc3c2)CC1 | . | . | . | -8.1 | . | .
CCOC(=O)c1sc(Nc2nc3c(OC)cccc3s2)nc1C | -0.00298 | 2.24* | 0.184 | . | 9.0% | 1.04
CCCCCn1c(-c2ccco2)nc2nc3ccccc3nc21 | -0.392 | 3.91* | 0.012 | 9.1 | 0.0% | 1.09
Nn1cc(-c2ccccc2)nc1SCC(=O)NCCN1C(=O)CSC1=O | 0.206 | 1.1 | -0.0534 | -37.0 | 3.0% | 1.01
N#Cc1nc(-c2ccco2)oc1NCCN1CCOCC1 | -0.00616 | 2.98* | 0.466 | -59.8 | 17.0% | 1.03
Cc1ccc(-c2nc(C#N)c(NCCc3ccccn3)o2)cc1 | -0.28 | 2.63* | -0.176 | -17.6 | 9.0% | 1.03
CCOc1cc(C2C(C(=O)N3CCCCC3)=C(C)NC3=C2C(=O)CCC3)cc(Br)c1O (configuration not stated) | -0.0315 | 2.52* | 0.234 | -22.2 | 16.0% | 1.17
Cc1c(C)c2cc(Cl)c(O)c(CN3CCN(C)CC3)c2oc1=O | 0.531 | 2.32* | -0.446 | . | 4.0% | 1.15
CC(NC(=O)CSc1ncccn1)c1ccccc1 (configuration not stated) | 0.432 | 1.04 | -0.205 | . | 3.0% | 0.99
COc1ccc(C(=O)N2CCN(c3nc4cc(C)ccc4cc3C#N)CC2)c(OC)c1 | 0.121 | 1.41 | 0.109 | 43.0 | 2.0% | 1
Cc1ccc(S(=O)(=O)N(CC(=O)NCCC2=CCCCC2)Cc2ccccc2)cc1 | . | . | . | 38.0 | . | .
SMILES | M1 antagonist | Fluor 339 460 | M1 agonist | mHtt clearance | NADH enzymes | Abs 340nm
COc1ccc(OC)c2c(C)cc(N3CCCN(C)CC3)nc12 | -0.462 | 2.24* | 0.142 | . | 1.0% | 1.06
O=C(CSc1nnnn1-c1cccnc1)NCc1cccs1 | 0.119 | 1.07 | -0.36 | . | 5.0% | 1.02
Cc1cnn(-c2ccc3nnc(-c4ccc(Br)cc4)n3n2)c1 | 0.974 | 1.56 | -0.0286 | . | 11.0% | 1.09
Nc1ccccc1-c1nc2ccccc2[nH]1 | -0.656 | 3.83* | -0.467 | -31.4 | 7.0% | 1.1
O=C(c1ccc2c(=O)n(C3CCCC3)c(=S)[nH]c2c1)N1CCN(C2CCCCC2)CC1 | -0.0592 | 1.06 | 0.263 | -41.0 | 1.0% | 1.08
CCOC(=O)CNc1c(N2CCN(c3ccccn3)CC2)c(=O)c1=O | 1.07* | 1.07 | 0.305 | . | 1.0% | 1.04
O=C(NC1CCCCC1)c1cccnc1C(=O)O | -0.389 | 1.05 | -0.169 | . | 5.0% | 1.03
CC1C(=NO)C(C)C(c2ccc(N(C)C)cc2)NC1c1ccc(N(C)C)cc1 (configuration not stated) | -1.4 | 1.09 | 0.103 | 31.4 | 4.0% | 1.02
O=C(Nc1ccc2oc(-c3ccccc3F)nc2c1)c1ccc2c(c1)OCCO2 | . | 3.25* | . | -38.7 | 13.0% | 1.03
COc1ccc(C2CC(c3ccc(OC)cc3)n3nc(N)nc3N2)cc1 (configuration not stated) | -1.09 | 1.27 | 0.479 | . | 2.0% | 1.01
CCCc1nc(N2CCCC2)c(C#N)c2c1CCCC2 | 0.174 | 2.06* | -0.572 | . | 7.0% | 1.03
O=C(CCn1c(=S)[nH]c2ccccc2c1=O)N1CCOCC1 | 0.00784 | 1.05 | 0.125 | -13.7 | 3.0% | 1.07
O=C(NCc1cccs1)C1CCCN(c2nc3ccccc3o2)C1 (configuration not stated) | 0.0242 | 1.05 | -0.475 | . | 12.0% | 0.99
CC(C)(C)n1nc2c(c1NC(=O)c1cccc(C(F)(F)F)c1)CS(=O)C2 (configuration not stated) | -0.572 | 1.03 | -0.445 | -28.2 | 5.0% | 1.01
COc1ccc(C2(C(=O)NCCCN3CCOCC3)CCOCC2)cc1 | -1.62 | 1.1 | -0.29 | . | 5.0% | 1.03
COc1ccc(OC)c(C2/C(=C(\O)c3c(C)nc4ccccn34)C(=O)C(=O)N2CCCN(C)C)c1 (configuration not stated) | 2.4* | 1.12 | 1.24 | . | 3.0% | 1.02
Cc1cc2oc(=O)cc(CN3CCN(Cc4ccccc4)CC3)c2cc1Cl | -0.313 | 1.16 | 0.492 | . | 3.0% | 1.03
Cc1ccc(-c2c(C#N)c(N)nc3c2CCCCC3)o1 | -0.161 | 2.04* | -0.738 | . | 8.0% | 1.06
COC(=O)c1ccc(-c2ccc(CNCC(O)c3ccccc3)o2)cc1 (configuration not stated) | 0.777 | 2.93* | -0.63 | . | 6.0% | 1.02
